Measured values: ChEMBL document CHEMBL4513216, “Probing the Open Global Health Chemical Diversity Library for Multistage-Active Starting Points for Next-Generation Antimalarials” (ACS Infect Dis, 2020)
The campaign covered roughly 65,000 compounds. About 2,100 (3.2%) showed an effect of 50% or more. The median lay at about -52%. For the sample, strong results were picked, then their nearest neighbours and some compounds at random.

Test system: Plasmodium falciparum
Test: Screen against P. falciparum Asexual Blood Stage (ABS), at 5uM
Format: functional, Dd2
Conditions: tested at 5 uM

Point of comparison: NC1(c2nc(-c3ccccc3)cc(=O)[nH]2)CCCCC1, INHIBITION -0.415%. Against it:
- c1cc(-c2n[nH]cc2-c2ccnc(N3CCCCCC3)n2)ccn1 — higher, 78%
- CC(C)[C@H](CO)Nc1nccc(-c2c[nH]nc2-c2ccncc2)n1 — higher, 83.9%
- c1cc(-c2n[nH]cc2-c2ccnc(N3CCCC3)n2)ccn1 — higher, 81.1%
- COc1cc(N2CC[C@@H]3[C@@H](CC2)OCCN3CC2CC2)ncn1 — lower, -53.8%
- COCC1CC2(CCNCC2)CN1c1ncccn1 (stereo not drawn) — lower, -33.8%
- NC1(c2nc(C(F)(F)F)cc(=O)[nH]2)CCCC1 — lower, -131%
- Cc1cc(O)nc(C2CCCNC2)n1 (stereo not drawn) — lower, -1.25%
- Cc1cc(Cc2ccc(F)cc2)cc(C2CCCNC2)n1 (stereo not drawn) — higher, 73.9%
- Cc1cc(Cc2cccc(C(F)(F)F)c2)cc(C2CCCNC2)n1 (stereo not drawn) — higher, 93.9%
- FC(F)(F)c1nc(C2CCCNC2)no1 (stereo not drawn) — lower, -15.6%
- Cc1cccc(Cc2cc(C)nc(C3CCCNC3)c2)c1 (stereo not drawn) — higher, 80.1%
- Cc1cc(C)nc(C2CCCNC2)n1 (stereo not drawn) — lower, -66.3%
- Cc1nc(NCCC23CCCN2CCC3)cc(C2CCCNC2)n1 (stereo not drawn) — lower, -29.1%
- Cc1cc(Cc2ccccc2)cc(C2CCCNC2)n1 (stereo not drawn) — higher, 76.1%
- CC(C)c1ncc(Cl)c(C(=O)N2CCCN3CCCC3C2)n1 (stereo not drawn) — lower, -79%
- CNC(=O)[C@H]1C[C@@H]2CN(Cc3cccnc3OC)C[C@@H]2N1C(C)=O — higher, 38.2%
- COCCN1CCC2(COCc3cnc(N(C)C)nc32)C1 (stereo not drawn) — lower, -35.3%
- CNc1cc(C2CCCNC2)nc(C)n1 (stereo not drawn) — lower, -80.8%
- CC(C)c1nc(C2CCCNC2)no1 (stereo not drawn) — lower, -62.1%
- Cc1cc(Cc2ccccc2C)cc(C2CCCNC2)n1 (stereo not drawn) — higher, 78.9%
- CCCN1CCN(C(=O)c2ccnc(N)c2)[C@H]2CS(=O)(=O)C[C@H]21 — lower, -88.3%
- O=C1[C@@H]2CCN(Cc3ccoc3)C[C@@H]2OCCN1c1cccnc1 — higher, 23.5%
- CC(C)CN1C(=O)CO[C@@H]2CNC[C@H]21 — lower, -4.26%
- Cc1cccc(CN2CCC(Cc3ccccc3F)CC2)n1 — higher, 94%
- Cc1cccc(CN2CC[C@H]3C[C@H](C)O[C@@H]3C2)n1 — lower, -37.4%
- Fc1ccccc1CC1CCN(Cc2ccccn2)CC1 — higher, 70.4%
- Cc1cccc(CN2CC[C@H]3C[C@@H](C)O[C@@H]3C2)n1 — lower, -46.7%
- C[C@H]1C[C@@H]2CCN(Cc3ccccn3)C[C@H]2O1 — lower, -59.7%
- C[C@@H]1C[C@@H]2CCN(Cc3ccccn3)C[C@H]2O1 — lower, -25.2%
- Cc1nc(CN2C[C@@H]3CN(C(=O)Cc4ccccn4)C[C@@H]3C2)cs1 — lower, -41.5%
- CN1CCC2(Cc3ccccc3NC2=O)C1 (stereo not drawn) — higher, 8.23%
- Cc1nn(C)c2ncc(S(=O)(=O)N3CCN4CCCC4C3)cc12 (stereo not drawn) — lower, -67.5%
- CC(c1cn2ncsc2n1)n1cc2[nH]cccc-2c1=O (stereo not drawn) — lower, -131%
- CO[C@@H]1CN(Cc2scnc2C)[C@@H]2CCCO[C@@H]21 — lower, -39.6%
- CC(=O)N1CCCC2(CN(Cc3ccncc3)CCO2)C1 (stereo not drawn) — lower, -47.6%
- CN1CCC(N(C)C[C@H]2CC[C@@H](Cc3ccc4occc4c3)O2)CC1 — higher, 85.8%
- CCc1nc(CN2CCN(C(=O)Cc3c(C)noc3C)CC2)cs1 — lower, -46.1%
- Cc1noc(C)c1CC(=O)N1CCN(Cc2cscn2)CC1 — lower, -151%
- Cc1noc(C)c1CC(=O)N1CCCN(Cc2cscn2)CC1 — higher, 63.9%
- CCOc1cccc(CNC(C)c2ccc(-n3ccnc3)cc2)c1O (stereo not drawn) — higher, 75%
- COc1cccc(CNC(C)c2ccc(-n3ccnc3)cc2)c1O (stereo not drawn) — higher, 79.5%
- COc1ccccc1CNC(C)c1ccc(-n2ccnc2)cc1 (stereo not drawn) — higher, 78.4%
- CC(Cc1c(F)cccc1F)NC(=O)CSCC(N)=O (stereo not drawn) — lower, -46.4%
- Nc1cnc(-c2cccc3c2CCNC3)cn1 — lower, -39.4%
- Cc1noc([C@@H]2C[C@H]3OCC[C@H]3N(C(C)C)C2)n1 — lower, -89.1%
- CC1(C)CC2(CCO1)NC(=O)c1cc(Br)ccc1-n1nnnc12 (stereo not drawn) — lower, -59.6%
- c1cc(CN2C[C@@H]3COC[C@]3(COCC3CC3)C2)ccn1 — lower, -11.9%
- CNc1ncccc1C(=O)N1CCN(C)C2(CCN(C)CC2)C1 — lower, -111%
- COCCn1cncc1Cn1ncc2ccccc2c1=O — lower, -74.4%
- COc1cccc(CC(=O)N2CCCSCC2CN2CCCC2)c1 (stereo not drawn) — higher, 54.7%
- COc1cccc(OCC(=O)N2CCCSCC2CN2CCOCC2)c1 (stereo not drawn) — lower, -105%
- O=C(COc1ccc(F)cc1)N1CCCSCC1CN1CCOCC1 (stereo not drawn) — lower, -80.2%
- CCS(=O)(=O)N1CCC2(C1)C(=O)N(C)CCN2Cc1ccncc1 (stereo not drawn) — lower, -177%
- CCO[C@@H]1CC[C@H]2[C@H]1OCCN2Cc1ccoc1 — lower, -43.3%
- O=C1N(Cc2ccccn2)C[C@H]2CN(C3CCOCC3)CCN12 — lower, -92.3%
- Fc1ccccc1-c1cccc(C2CCCN(C3CCOCC3)C2)n1 (stereo not drawn) — higher, 82.3%
- OCCN1CCCC(c2cccc(-c3ccccc3F)n2)C1 (stereo not drawn) — higher, 83.4%
- O=C1NC[C@H]2CN(C3CCOCC3)CCN12 — lower, -118%
- Cc1nc(CN2CCN(C(=O)COc3c(C)ccc(C)c3C)CC2)no1 — lower, -66.3%
- O=C(N1CCCO1)[C@@]12CCO[C@@H]1CCN(Cc1cccnc1)C2 — lower, -54.2%
- CN(C)CCN(C)C(=O)Cn1cccc2cc(-c3ccc(F)cc3)nc1-2 — higher, 86.8%
- CCc1cccc2c(CC(=O)N(C)CCN(C)C)c(C)[nH]c12 — higher, 18.4%
- c1ccc(CO[C@@H]2CN(Cc3ccoc3)[C@@H]3COC[C@@H]32)nc1 — lower, -37.1%
- Cc1cc(CN2C[C@@H]3COC[C@]3(COCC(=O)N(C)C)C2)no1 — lower, -23%
- CCc1[nH]c2c(CNc3nccc(N)n3)cc(C)cc2c1C — higher, 90.9%
- CCc1[nH]c2c(CNc3nccc(N)n3)cc(F)cc2c1C — higher, 85.6%
- Cc1cc(CNc2nccc(N)n2)c2[nH]c(C)c(C)c2c1 — higher, 79.5%
- CCN1C(=O)C2(CCCCC2)NC12CCSCC2 — lower, -40%
- COc1cccc(C2SCC(=O)Nc3ccsc32)c1 (stereo not drawn) — lower, -108%
- Cc1nc(CN2CCO[C@@H]3CNCC[C@@H]3C2)cs1 — lower, -15.7%
- NCC(=O)N1CCCC1c1ccc(C(=O)NCc2ccoc2)s1 (stereo not drawn) — higher, 92.6%
- O=C(c1ccc(C2CCCN2)s1)N1CCN2CCC1CC2 (stereo not drawn) — lower, -75.7%
- Cc1sc2nc(C(F)(F)F)nc(N3CCCN(C)CC3)c2c1C — higher, 76.1%
- O=C1CSC(c2ccc(F)c(Cl)c2)c2c(n(C3CCOCC3)[nH]c2=O)N1 (stereo not drawn) — lower, -35.3%
- Cc1cccc(CN2CC3C[C@]3(NC(=O)c3cccc(F)c3)C2)n1 (stereo partly drawn) — lower, -65.9%
- O=C(c1cnc(-c2ccccc2)s1)N1CCC2(CC1)OCCO2 — lower, -174%
- COc1ccc2c(c1)c(C(=O)Nc1nnn[nH]1)cn2C(C)C — lower, -11.6%
- CN1CCC(C2CCN(Cc3cccc(-n4cccn4)c3)CC2)C1 (stereo not drawn) — higher, 85.7%
- c1cnc(N2C[C@H]3CCN(Cc4ccncc4)C[C@H]3C2)nc1 — lower, -82.6%
- c1cc(CN2CC[C@@H]3CN(c4cncnc4)C[C@@H]3C2)ccn1 — lower, -49.4%
- NC(=O)c1cnn2c1NCC(CNCC1(c3ccccc3)CCC1)C2 (stereo not drawn) — higher, 22.7%
- N[C@@H]1CCC[C@@H](Oc2ccc(F)cc2Oc2ccccc2)[C@@H]1O — higher, 77.4%
- CN[C@@H]1CCC[C@@H](Oc2ccccc2Oc2ccc(C)cc2)[C@@H]1O — higher, 90.3%
- Cc1ccc(Oc2cc(F)ccc2O[C@@H]2CCC[C@@H](N)[C@H]2O)cc1 — higher, 91.1%
- Fc1cccnc1N1CCOCC2(CCCNC2)C1 (stereo not drawn) — higher, 34.8%
- CCCN1C(=O)CC2(CCCNC2)C1=O (stereo not drawn) — lower, -90.5%
- CC(O)CN1CCC(CN(C)Cc2cc(F)cc3cccnc23)CC1 (stereo not drawn) — higher, 87.2%
- CN(c1ncccc1C#N)C1CCN(CCc2ccccn2)CC1 — higher, 20.6%
- CN(Cc1cc(Cl)cc2cccnc12)CC1CCN(CCO)CC1 — higher, 88.7%
- CN(Cc1cc(F)cc2cccnc12)CC1CCN(CCO)CC1 — higher, 84.7%
- Cc1ccc(CC(=O)N2CCN(CC(C)O)CC2)cn1 (stereo not drawn) — lower, -89.8%
- CC(C)CN1C(=O)C2(CCCC2)NC1c1cn(C)c(=O)n(C)c1=O (stereo not drawn) — lower, -15.3%
- C[C@H]1C[C@@H]2CCN(CC3CCOCC3)C[C@H]2O1 — lower, -49.5%
- CC(C)OCCNC1(c2ccc(Cl)cc2)CCOCC1 — higher, 37.7%
- CC(NCC1(N(C)C)CCOCC1)c1ccc(Cl)cc1 (stereo not drawn) — higher, 74.6%
- CN1CCN2C(=O)N(C3CCCCC3)C[C@H]2C1 — lower, -52.1%
- CS(=O)(=O)N1CCC2(CCCN(Cc3ccccn3)C2)C1 (stereo not drawn) — lower, -32.2%
- c1ccc(CO[C@@H]2CO[C@@]3(CCN(Cc4ccccn4)C3)C2)nc1 — lower, -34.3%
- c1ccc(CN2CCCC3(CCN(Cc4cccs4)C3)C2)nc1 (stereo not drawn) — higher, 73.8%
- c1ccc(N2CCC3(COCCN(Cc4cccs4)C3)C2)nc1 (stereo not drawn) — higher, 37.5%
- c1ccc(CN2CCC3(CC2)CCN(Cc2cccs2)C3)nc1 — higher, 54.8%
- c1ccc(N2CCCC3(CCN(Cc4cccs4)C3)C2)nc1 (stereo not drawn) — higher, 73.4%
- c1ccc(CN2CCC3(CC2)CC(Nc2nccs2)CO3)nc1 (stereo not drawn) — higher, 75%
- c1ccc(CO[C@H]2CO[C@@]3(CCN(Cc4ccoc4)C3)C2)nc1 — higher, 14.1%
- c1ccc(CN2CCCC3(CCN(CC4CCCO4)CC3)C2)nc1 (stereo not drawn) — higher, 15.1%
- c1ccc(CN2CCC3(CC2)CCN(Cc2cccnc2)C3)nc1 — higher, 21%
- O=S(=O)(C1CC1)N1CCC2(CCCN(Cc3ccccn3)C2)CC1 — lower, -22.4%
